Measles CPE – protection of cells from measles virus | Measles virus-infected cells, CPE protection, absorbance | actives 1.5% (n = 140,000) | AID 841 | protection (pct of control), % at 4 µM; in the data active means protection mostly above about 24%, no sharp cut-off; inactive means mostly below about 26%
PTPN22 inh 2 – inhibitors of human LYP (PTPN22) phosphatase; inhibition, % at 2 µM; actives 0.21% (n = 96,000); recombinant LYP catalytic domain, DiFMUP fluorescence; Q9Y2R2;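 active means inhibition at 2 µM at or above a set limit, the screen mean plus 3 SD, cut at about 24% in these data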;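 further: 0% = DMSO with enzyme and 100% = enzyme fully blocked by orthovanadate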
Target sequence (Q9Y2R2 whole entry, looked up, the tested form may be a part): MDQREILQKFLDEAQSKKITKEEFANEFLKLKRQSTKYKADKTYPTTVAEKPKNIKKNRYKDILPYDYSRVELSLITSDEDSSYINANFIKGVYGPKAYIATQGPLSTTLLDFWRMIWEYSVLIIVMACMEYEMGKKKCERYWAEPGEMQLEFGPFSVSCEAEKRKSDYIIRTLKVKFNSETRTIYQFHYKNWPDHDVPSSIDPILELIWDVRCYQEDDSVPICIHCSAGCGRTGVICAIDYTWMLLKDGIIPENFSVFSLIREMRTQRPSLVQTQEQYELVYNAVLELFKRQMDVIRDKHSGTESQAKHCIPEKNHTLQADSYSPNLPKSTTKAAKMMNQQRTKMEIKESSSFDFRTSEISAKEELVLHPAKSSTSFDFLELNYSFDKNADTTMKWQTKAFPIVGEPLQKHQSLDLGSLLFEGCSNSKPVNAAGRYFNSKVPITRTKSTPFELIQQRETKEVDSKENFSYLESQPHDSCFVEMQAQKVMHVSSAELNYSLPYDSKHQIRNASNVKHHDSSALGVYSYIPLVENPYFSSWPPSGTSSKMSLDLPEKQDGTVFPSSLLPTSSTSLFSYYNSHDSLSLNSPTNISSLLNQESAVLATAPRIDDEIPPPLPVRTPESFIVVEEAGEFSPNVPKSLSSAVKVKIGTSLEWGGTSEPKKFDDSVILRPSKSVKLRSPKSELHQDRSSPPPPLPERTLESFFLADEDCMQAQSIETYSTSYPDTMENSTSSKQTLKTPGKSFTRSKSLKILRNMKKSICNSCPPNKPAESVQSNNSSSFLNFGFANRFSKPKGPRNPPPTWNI
PTPN22 act – increases human PTPN22 phosphatase activity. actives 0.11% (n = 96,000). recombinant LYP, DiFMUP fluorescence; 0 = plate median, 100 = signal doubled. Q9Y2R2. AID 697. activation, % at 2 µM;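 active means activation at 2 µM above a set limit, the mean plus 5 SD, cut at about 37% in these data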
Active calls of the source: *; nt = no result shown. A selection: hits, their analogues and other compounds. The true share with any hit is near 1.7%.

SMILES	Measles CPE	PTPN22 inh 2	PTPN22 act
Cc1nnc(SCC(=O)Nc2nc3c(s2)CC(C)CC3)s1 (stereo not given)	16.4	7.8	-5.6
C=CCN=c1scc(-c2ccccc2)n1/N=C/c1ccccn1	50.4*	nt	nt
O=C(Cn1cnc2c(nnn2-c2ccccc2)c1=O)N1CCCc2ccccc21	53.1*	nt	nt
O=C(Nc1nc(-c2cccs2)cs1)c1ccc(Cl)cc1	49.0*	-2.8	5.2
CC1(C)NC(=O)N(CC(O)COc2ccccc2C(=O)N2CCCCC2)C1=O (stereo not given)	44.3*	-5.5	4.5
O=C(O)c1cc2nc(-c3ccccc3)cc(C(F)(F)F)n2n1	6.5	-0.8	-0.7
CCc1ccc(/C=C2\SC(=S)N(CCCC(=O)Nc3ccccn3)C2=O)cc1	1.7	2.5	1.1
Cc1cc(SCC(=O)c2cc3ccccc3o2)nc2ccccc12	7.8	15.5	-14.1
Cc1nnc(SCC(=O)NCc2ccco2)n1Cc1ccccc1	8.6	2.5	-0.5
C#CC[N+](C)(C)CCCCCCCCCC	27.7*	nt	nt
O=c1c2ccccc2n2c(-c3cccc(F)c3)nnc2n1Cc1ccccc1	22.1	nt	nt
c1ccc2c3c([nH]c2c1)-c1[nH]ncc1CC3	25.1	6.4	-6.8
CCC(C(=O)NCc1ccc(F)cc1)N(Cc1ccco1)C(=O)c1snc(C(N)=O)c1N (stereo not given)	7.8	-24.6	20.6
O=C1CC(c2cccc([N+](=O)[O-])c2)c2c(ccc3ccccc23)N1 (stereo not given)	3.0	3.1	2.0
O=C(Nc1ccc(Cl)c(Cl)c1)c1ccc(Cn2c(=O)[nH]c3ccsc3c2=O)cc1	22.9*	nt	nt
CCOC(=O)c1c(N2C(=O)C3C4C=CC(O4)C3C2=O)sc2c1CCCC2 (stereo not given)	7.9	5.7	-3.5
CC(C)n1c(SCC(=O)NCc2ccco2)nc2c1c(=O)n(C)c(=O)n2C	26.7	5.6	-7.6
COC(=O)c1ccc(Cn2c(O)c(N=O)c3ccccc32)o1	65.9*	-17.0	14.2
O=C(NNC(=O)c1cc(OCC(F)(F)F)ccc1OCC(F)(F)F)c1cccc(C(F)(F)F)c1	78.3*	nt	nt
Cc1ccc(C(=O)NNC(=O)c2cc(OCC(F)(F)F)ccc2OCC(F)(F)F)cc1	7.5	3.8	0.2
S=C(NCCC(c1ccccc1)c1ccccc1)Nc1ccccc1Cl	8.5	14.7	-11.0
CCc1cccc(NC(=O)Cc2ccc([N+](=O)[O-])cc2)c1	5.8	nt	nt
CC1(C)CC2CC(C)(CN2C(=O)COC(=O)c2ccc(Cl)cc2N)C1 (stereo not given)	2.1	-11.4	8.6
CC(=O)Nc1cc(ON=C(C)C)cc([N+](=O)[O-])c1	46.6*	nt	nt
Cc1ccc(S(=O)(=O)N2CCOCC2)cc1NC(=O)CSc1nccn1C	22.4	nt	nt
SMILES	Measles CPE	PTPN22 inh 2	PTPN22 act
Cc1cc(C)n2c(SCC(=O)N3CCN(S(=O)(=O)c4ccc(Cl)cc4)CC3)nnc2n1	7.1	24.0*	-25.9
CCN1CCN(C(=O)c2ccc(CSc3ccc(C)cc3)cc2)CC1	13.3	3.0	0.6
CCn1c(SCc2ccccc2)nnc1-c1cccs1	3.7	5.2	-8.5
Clc1cccc(Cl)c1/C=N\Nc1nccs1	4.7	7.8	-4.0
O=C(N/N=C/c1c[nH]c2ccccc12)c1ccncc1	24.5	nt	nt
O=C(CSc1nc2ccccc2n1-c1ccccc1)Nc1ncc(Cl)cc1Cl	52.5*	nt	nt
O=C(NCC1COc2ccccc2O1)C1CCCN(S(=O)(=O)c2cccc3cccnc23)C1 (stereo not given)	24.4	3.0	-5.9
COc1ccccc1NC(=S)NNC(=O)c1ccccc1Br	19.3	nt	nt
COc1ccc(N2CCN(CCCn3c(=S)[nH]c4ncccc4c3=O)CC2)cc1	25.0*	14.2	-15.2
COc1c(N2CCN(C(=S)NCc3ccccc3)C(C)C2)c(F)cc2c(=O)c(C(=O)O)cn(C3CC3)c12 (stereo not given)	8.1	35.1*	-34.0
Cc1ccc(-c2nc(C3CCCN(S(=O)(=O)c4ccc(C(F)(F)F)cc4)C3)no2)cc1 (stereo not given)	30.6*	nt	nt
CC(NS(C)(=O)=O)C(c1cccs1)N1CCN(C)CC1 (stereo not given)	16.6	4.8	-7.0
c1cc2c(cnc3cscc32)s1	33.8*	nt	nt
O=C(Nc1ccc(Oc2ccccc2)cc1)c1ccc(Cn2c(=O)[nH]c3ccsc3c2=O)cc1	4.5	nt	nt
Cn1ncc(Cl)c1C(=O)Nc1ccncc1	12.8	-6.2	3.1
Cc1ccc(C)c(Cn2nnc3c(=O)[nH]c(C4CCCN(C(=O)CC(C)C)C4)nc32)c1 (stereo not given)	3.2	-16.1	15.4
CC1CCC(NC(=O)c2ccc(S(C)(=O)=O)cc2)CC1 (stereo not given)	5.4	nt	nt
CN(C(=O)c1cccc(C#N)c1)c1nnc(-c2ccccn2)s1	6.9	-7.8	4.5
CC(C)C(=O)Nc1ccc(C(=O)N2CCCCCC2)cc1	39.0*	2.3	-3.2
CCOc1ccc(N(CC(=O)Nc2ccc(C)cc2)S(=O)(=O)c2c(C)noc2C)cc1	3.7	3.2	-5.4
COc1ccc(NC(=S)N2CCN(c3ccccn3)CC2)cc1OC	11.6	nt	nt
O=Nc1c(O)n(Cc2ccc(Cl)c(Cl)c2)c2ccccc12	21.3	-1.7	6.0
O=C1COc2ccc(C(=O)c3ccccc3C(=O)NCc3ccco3)cc2N1	4.5	-2.1	-0.6
COc1cc(NC(=O)c2ccco2)c(OC)cc1NC(=O)CCC(=O)Nc1cc(C)ccc1C	24.2	5.2	-7.2
O=C(CN1C(=O)NC2(CCCC2)C1=O)Nc1ccc(F)cc1	1.9	-1.9	1.8
SMILES	Measles CPE	PTPN22 inh 2	PTPN22 act
CCCSc1ccc2nc(-c3ccccc3)cn2c1	4.7	nt	nt
Clc1ccc(OCc2nn3c(-c4ccco4)nnc3s2)cc1	10.9	0.9	-2.7
Cc1ccc(NC(=O)C2C(c3ccccc3)C=CC(c3ccccc3)C2C(=O)O)cc1 (stereo not given)	27.1*	5.3	-8.0
O=C(CCC(=O)OC(C(=O)c1ccccc1)c1ccccc1)Nc1ccccc1 (stereo not given)	2.6	24.5*	-27.6
CCN1CCN(C(=O)C2CCN(C(=O)c3cc4sccc4n3CC)CC2)CC1	7.2	5.4	-7.0
CNC(=O)C1C2C=CC3(O2)C1C(=O)N(C1CC1)C3C(=O)NCc1ccc(OC)cc1 (stereo not given)	9.5	-10.6	5.6
COc1ccc(C/C(C)=N/NC(=S)Nc2ccccc2)cc1	12.2	nt	nt
OCCNCCCCOc1ccc(F)cc1	48.5*	3.1	-3.2
CC(=O)C1=C(O)C(=O)N(Cc2ccco2)C1c1ccc(F)cc1 (stereo not given)	6.4	-0.1	-0.7
COc1ccccc1NC(=O)c1ccc(NC(=O)COC(=O)C2CCCCC2)cc1	49.4*	nt	nt
c1csc(-c2cnc3ccccc3n2)c1	7.7	nt	nt
Cn1c(N)c(C(=O)c2ccc(Oc3ccccc3)cc2)c(=O)n(C)c1=O	10.7	nt	nt
CCC(=O)Nc1nc2ccc(S(C)(=O)=O)cc2s1	52.3*	0.6	-0.1
COc1ccc2oc(=O)c(C(=O)Oc3ccc(NC(C)=O)cc3)cc2c1	7.5	5.5	-3.0
COc1ccc2nc(SCc3cnc(C)nc3N)[nH]c2c1	7.7	57.9*	-57.1
CCc1ccc(C(=O)c2ccccc2C(=O)O)s1	9.7	-8.5	13.1
Cc1ccc(-c2nc(N)sc2CC(=O)OCC(=O)NC2CCCC(C)C2C)cc1 (stereo not given)	26.4*	nt	nt

Screens (PubChem BioAssay)
